Source: PubChem BioAssay
KB-3-1 cytotox: KB-3-1 parental cell cytotoxicity. KB-3-1 viability, CellTiter-Glo ATP luminescence, 72 h. Potency, µM (top dose mostly 46.1 µM), actives largely listed as cytotoxic. hit rate 1.4% among 400,000. AID 1347075; also: % is scaled to controls: 0 for no effect and ±100 for the full control effect; nearly all actives have a fitted effect of over 60% in size
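Multi-concentration cytotoxicity screen in KB-3-1 cells grown in DMEM lacking phenol red with 10% FBS. After 72 h at 37 °C with compound, ATP-dependent luminescence was recorded.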
ATXN viability: reduces viability in counter-screen for ATXN expression inhibitors; AID 651635; hit rate 0.49% among 400,000; S2 cells (HEK-293 line with an ATXN2-luciferase reporter) viability, CellTiter-Fluor protease fluorescence, 24 h; Potency, µM (top dose mostly 56.7 µM), hits mostly cytotoxic; also: nearly all actives have a fitted effect of over 40% in size
HepG2 tox-1: kills HepG2 cells in TGF-b inhibitor counter-screen | HepG2 CAGA-GFP viability, ATP luminescence, 18 h | Potency, µM (doses to about 46.1 µM), without a hit: at the top dose activity change, negative = cytotoxicity, actives largely listed as cytotoxic | hit rate 0.76% among 410,000 | AID 588856
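HepG2 CAGA-GFP cells (1000/well, DMEM with 1% FBS) received compound, then TGF-beta at 500 pg/mL final, and were incubated 18 hours at 37 degrees C. Viability was read by CellTiter-Glo luminescence. Media-only wells were set as complete cell-killing and DMSO as no toxicity.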
TGFb inhibitor: blocks TGF-b signaling. Potency, µM (top dose mostly 46.1 µM), inactives show top-dose activity, negative = inhibition, actives largely listed as inhibitors. HepG2 CAGA-GFP TGF-b/SMAD3 reporter, GFP fluorescence, 18 h; TGF-beta stimulated, 500 pg/mL final. hit rate 1.2% among 410,000; also: % is scaled to controls: 0 for no effect and ±100 for the full control effect; nearly all actives have a fitted effect of over 65% in size
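Using HEPG2 CAGA-GFP reporter cells at 1000 cells/well, we pinned test compounds, stimulated with recombinant TGF-beta (500 pg/mL final) and measured total well GFP after 18 h.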
KB-V1 cytotox: kills drug-selected multidrug resistant KB-V1 cells; Potency, µM (top dose mostly 46.1 µM), hits mostly cytotoxic; hit rate 3.4% among 400,000; KB-V1 MDR cells viability, CellTiter-Glo, 72 h; AID 1347076; also: % is scaled to controls: 0 for no effect and ±100 for the full control effect; nearly all actives have a fitted effect of over 60% in size
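Readout: CellTiter-Glo luminescence, 10 min after addition. Cells: KB-V1 MDR subline, 72 h at 37 degrees C with compound. Analysis: corrected, normalized data fitted to concentration-effect curves.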
ATXN2 expr inh: reduces ATXN2 reporter expression in HEK-293 cells | HEK-293 ATXN2-luciferase reporter, luminescence, 24 h | Potency, µM (titrated, usually from 57 µM), for the others: at the highest dose activity change, negative = inhibition, usual class: inhibitors | hit rate 0.72% among 360,000; also: % is scaled to controls: 0 for no effect and ±100 for the full control effect; nearly all actives have a fitted effect of over 55% in size
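qHTS (up to 57 uM final) was run with 24 h compound exposure of reporter cells at 37 °C. Each well was multiplexed: SteadyGlo luminescence measured ATXN2-luciferase expression after a fluorogenic Gly-Phe-AFC viability readout (25 uM final).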
TGFb CAGA inh: confirmation of TGF-b signaling inhibitors in HepG2 reporter cells; HepG2 CAGA-GFP TGF-b reporter, GFP fluorescence, 18 h; cells stimulated with TGF-beta, 500 pg/mL; shares compounds with TGFb inhibitor; Potency, µM (highest dose often 46.1 µM), for the others: at the highest dose activity, negative = inhibition, actives largely listed as inhibitors; hit rate 63% among 1,600; also: % is scaled to controls: 0 for no effect and ±100 for the full control effect; nearly all actives have a fitted effect of over 65% in size
HepG2 tox-2: toxic to HepG2 cells in TGF-b counterscreen | shares compounds with TGFb inhibitor | HepG2 CAGA-GFP viability, ATP luminescence, 18 h; cells stimulated with TGF-beta, 500 pg/mL | Potency, µM (titrated, usually from 46.1 µM), inactives show at the highest dose activity, negative = cytotoxicity, most hits filed as inhibitors | hit rate 27% among 1,600 | AID 720535; also: % is scaled to controls: 0 for no effect and ±100 for the full control effect; nearly all actives have a fitted effect of over 70% in size
TGFb CCL64 inh: blocks TGF-b signaling in CCL64 reporter cells; shares compounds with TGFb inhibitor; CCL64 CAGA-GFP reporter, TGF-b stimulated, GFP fluorescence, 18 h; Potency, µM (highest dose often 46.1 µM), for the others: at the top dose activity, negative = inhibition, actives largely listed as inhibitors; hit rate 41% among 1,600; also: nearly all actives have a fitted effect of over 65% in size
TGFb COP inh: validation of TGF-b inhibitors in HepG2 COP promoter reporter; shares compounds with TGFb inhibitor; hit rate 3% among 1,600; HepG2 COP-GFP TGF-b reporter, GFP fluorescence, 18 h; cells stimulated by added recombinant TGF-beta; AID 720537; Potency, µM (series often up to 46.1 µM), inactives show at the top dose activity, negative = inhibition, usual class: inhibitors; also: nearly all actives have a fitted effect of over 70% in size
* hit, by the source's call; i = inactive; ? = inconclusive; · = no result shown; ! = not active in a repeat. Compounds with a hit are over-represented: about 5.9% of the library has one in this group of screens. Calls follow the shape of the dose curve; as a rule, active = well fitted curve in the direction sought with a large enough effect; inconclusive = small, poorly fitted or top-dose-only effect, or another doubt; inactive = no such curve, though single readings can be large; an effect the other way counts as inactive or inconclusive. Potency is read from the fitted curve at half-maximal effect.

SMILES | KB-3-1 cytotox | ATXN viability | HepG2 tox-1 | TGFb inhibitor | KB-V1 cytotox | ATXN2 expr inh | TGFb CAGA inh | HepG2 tox-2 | TGFb CCL64 inh | TGFb COP inh
O=S(=O)(NCC(Nc1ccccc1)c1ccccc1)c1ccc(Cl)cc1 (stereo not drawn) | i | ? | -81.7% | 10µM* | 20.6µM* | ? | ? | -4.8% | -1.0% | 5.7%
Cc1cc(C)nc(-n2nc(C)c3c2NC(=O)CC3c2cccc(O)c2)n1 (stereo not drawn) | i | i | -8.6% | 0.5% | i | -12.8% | · | · | · | ·
Cc1cc(C)cc(C(=O)NC(=S)Nc2ccc(Cc3ccncc3)cc2)c1 | ? | i | -25.1% | 7.08µM* | ? | -36.5% | 13µM* | ? | -24.0% | 14.6%
S=C(Nc1ccccc1Cl)Nc1ccc(Cl)cc1Cl | i | i | 0.1% | 4.1% | i | 5.7% | · | · | · | ·
CC(C)C[C@@H](CN1CCCC1CN1C(=S)NC[C@@H]1Cc1ccc(O)cc1)N1C[C@H](Cc2ccccc2)N(CC2CCCCCC2)C1=S (stereo partly drawn) | i | ? | -6.8% | 15.8µM* | ? | -28.1% | 10.3µM* | ? | 2.06µM* | 30.8%
NC(=O)c1ccccc1NC(=O)NC1CCCCC1 | i | i | -23.3% | 0.0% | i | 9.7% | · | · | · | ·
COc1ccc(C(NC(=O)C2CCN(CCOc3ccc(Cl)cc3)CC2)c2cccs2)cc1 (stereo not drawn) | i | ? | -61.0% | ? | i | -23.7% | · | · | · | ·
CCC1C(=O)NCCN1Cc1ccc2c(c1)CN(Cc1cccc(OC)c1)CCO2 (stereo not drawn) | · | i | · | · | · | · | · | · | · | ·
CCC(NC(=S)NCc1ccc(F)cc1)c1ccc(C(C)C)cc1 (stereo not drawn) | ? | i | -39.0% | ? | ? | -36.9% | · | · | · | ·
Cc1ccc(OCC(O)CN2CCC(Cc3ccccc3)CC2)c(C)c1 (stereo not drawn) | i | i | -48.5% | ? | i | ? | · | · | · | ·
CC(C)(C)OC(=O)NCCc1nnc(SCc2cccc(Cl)c2)o1 | i | i | -59.7% | 7.94µM* | i | -20.0% | -5.3% | -9.5% | 9.6% | -11.0%
O=C(Nc1ccc(S(=O)(=O)NC2=NCCCCC2)cc1)c1ccc([N+](=O)[O-])s1 | 6.51µM* | i | -104.8% | 7.08µM* | ? | ? | 11.6µM* | ? | 20.6µM* | 27.2%
O=C1C(Nc2ccc(O)cc2)=C/C(=N/S(=O)(=O)c2cccs2)c2ccccc21 | 3.26µM* | 8.91µM* | 1.12µM* | 1µM* | 13µM* | 3.98µM* | 0.651µM* | 1.03µM* | 3.66µM* | 1.03µM*
CCCCSc1nc(C)cc(SCC(=O)N/N=C/c2cccc(OC)c2O)n1 | ? | ? | -26.2% | 7.94µM* | i | 7.08µM* | 8.2µM* | ? | 11.6µM* | -1.2%
COc1cccc(OC)c1CN1CCC2(CCC(CNC(=O)c3ccccc3)O2)CC1 (stereo not drawn) | · | i | · | · | · | · | · | · | · | ·
